Laboratory results from PubChem BioAssay AID431 (Sanford-Burnham Center for Chemical Genomics, 2006).
Among all 63,000 compounds or so, about 1,100 (1.7%) were called active.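 Rule for the calls: active = compounds whose percent cytotoxicity in the single-dose primary screen, scaled between solvent and toxic-drug controls, exceeds 50; inactive = the rest.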 The sample as a whole holds a higher share of actives than the screen did. Entries with a potency or affinity are not part of this list.

test: viability loss of HPDE-C7K cells – cell-based, fluorescence, HTS, primary screen (AID 431); details: HPDE-C7K KRASV12 cells, Alamar Blue viability, 48 h; at 10 µM; active compounds read high;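 note: 0% = DMSO solvent wells and 100% = doxorubicin-treated wells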

| Structure (SMILES) | cytotoxicity |
| --- | --- |
| COc1ccc2c(c1)Cc1sc(NC(=O)c3cccs3)nc1-2 | -6.8% (inactive) |
| COc1ccc(OC)c(NC(=O)c2cnc3ccccn3c2=O)c1 | 12.6% (inactive) |
| Cc1cccc(NC(=O)CSc2n[nH]c(-c3ccncc3)n2)c1 | -6.1% (inactive) |
| O=C(O)COc1ccc(Oc2ccccc2)cc1 | 10.4% (inactive) |
| CCOC(=O)c1cc(-c2ccco2)nc2c1c(C)nn2-c1ccccc1 | -7.1% (inactive) |
| CC(=O)C1=C(O)C(=O)N(CCN2CCOCC2)C1c1ccc(N(C)C)cc1 (configuration not stated) | -11.6% (inactive) |
| CCN(CC)CCCN1C(=O)c2oc3ccccc3c(=O)c2C1c1cccc(OC)c1OC (configuration not stated) | -9.4% (inactive) |
| COCCn1c(SCC#N)nnc1-c1ccccc1O | -24.2% (inactive) |
| CCN1CCc2c(C#N)c(N3CCCCC3)nc(NCc3ccccc3)c2C1 | 51.6% (active) |
| C/C=C/c1ccc(OC)c(OC(C)=O)c1 | 1.5% (inactive) |
| N#C/C(C(=O)N1CCOCC1)=C1\Nc2ccccc2S1 | 14.5% (inactive) |
| CSc1nc(NCc2ccco2)c2c3c(sc2n1)CN(C)CC3 | -5.3% (inactive) |
| CCOC(=O)C(C)Oc1cccc2c(=O)n(CC(=O)NCc3ccco3)ccc12 (configuration not stated) | 61.1% (active) |
| Cc1cccc(-n2c(SCC(=O)Nc3ccc4c(c3)OCO4)nnc2-c2ccoc2C)c1 | 53.6% (active) |
| COc1ccc(S(=O)(=O)Cc2ccc(C(=O)NCCCN(C)c3ccccc3)o2)cc1 | 2.5% (inactive) |
| Cc1c(C(C)O)nnn1-c1nonc1N (configuration not stated) | 7.8% (inactive) |
| c1ccc(-c2nnc(-c3ccccn3)nn2)nc1 | 8.9% (inactive) |
| O=S(=O)(Cc1ccccc1)NCc1ccccn1 | 1.9% (inactive) |
| Cc1ccc(C)c(N(CC(=O)NCc2ccc3c(c2)OCO3)C(=O)CCC(=O)Nc2ccccn2)c1 | -28% (inactive) |
| CCn1c(SCC(=O)Nc2nc(-c3ccccc3)cs2)nnc1-c1ccccc1 | 23.1% (inactive) |
| CC1(C)Cc2ccccc2-c2nc(NCCO)n(-c3ccccc3)c(=O)c21 | -9.1% (inactive) |
| CCOC(=O)Cc1csc(NC(=O)CSc2ncnc3c2cnn3-c2ccc(OC)cc2)n1 | 4.2% (inactive) |
| COc1cc2c(C#N)c(N3CCCCC3)nc(N)c2c(N)n1 | 56.9% (active) |
| COc1cc(C2C(C#N)=C(C)NC3=C2C(=O)c2ccccc23)cc(OC)c1OC (configuration not stated) | 80.3% (active) |
| CCOc1ccc(N2CC(C(=O)Nc3cccc(C)c3C)CC2=O)cc1 (configuration not stated) | 15.6% (inactive) |
| COc1ccccc1-c1cc(C(F)(F)F)nc(S(=O)(=O)CCCC(=O)NC(C)C)n1 | -3.9% (inactive) |

| Structure (SMILES) | cytotoxicity |
| --- | --- |
| CCOC(=O)c1sc2nc(-c3ccco3)c3c(c2c1N)CC(C)(C)OC3 | 57.4% (active) |
| Cc1nc(N)sc1-c1csc(Nc2ccccn2)n1 | -9.8% (inactive) |
| Cc1cccc(COc2ccc(/C(O)=C3\C(=O)C(=O)N(CCN(C)C)C3c3ccncc3)cc2)c1 (configuration not stated) | 0.7% (inactive) |
| Cc1nc(SCC(=O)O)c2oc3ccccc3c2n1 | -10.8% (inactive) |
| O=C(CSc1ncn(-c2ccccc2)n1)Nc1nc2ccccc2s1 | -3.6% (inactive) |
| C=C(C)COc1ccc(-c2nc(N)ncc2Oc2ccc(OC)cc2)c(O)c1 | -0.9% (inactive) |
| C=CCn1c(C)cc(C(=O)CSc2nnc(NCc3ccccc3)s2)c1C | 64.7% (active) |
| CCn1c(CN2CCCCCC2=O)nnc1SCc1cnc(-c2ccccc2)s1 | -1.7% (inactive) |
| O=C(CCC1COc2ccccc2O1)Nc1ncccc1O (configuration not stated) | -11.8% (inactive) |
| CC1(C)Cc2c(sc3c2c(=N)n(Cc2ccco2)c(=O)n3CC(=O)Nc2ccc(Cl)cc2)CO1 | 52.6% (active) |
| COc1ccc(-c2nc(CS(=O)CC(=O)NCC3CCCO3)c(C)o2)cc1 (configuration not stated) | -1.7% (inactive) |
| CN(c1ccc(O)cc1)c1nc(-c2ccccc2)cs1 | 4.5% (inactive) |
| COc1cccc(-c2nc(NCCN3CCOCC3)c3ccccc3n2)c1O | 53.1% (active) |
| COc1cc(C)c(C(C)C)cc1S(=O)(=O)N1CCN(C)CC1 | -21.8% (inactive) |
| CCCCCCNC(=O)c1c(O)c2ccccc2[nH]c1=O | -1.5% (inactive) |
| N#Cc1c(/N=C/N2CCCC2)oc(-c2ccccc2)c1-c1ccccc1 | 15.9% (inactive) |
| O=C(CSc1nc(-c2ccccc2)cc(=O)[nH]1)N1CCOCC1 | 8.9% (inactive) |
| S=c1[nH]c2ncccc2o1 | 21.2% (inactive) |
| CCc1[nH]c(C)c(C(C)=O)c1C | 65.5% (active) |
| Cc1ccccc1S(=O)(=O)Cc1ccc(C(=O)N2CCN(c3ccc(F)cc3)CC2)o1 | 3.3% (inactive) |
| CN(c1ccccc1C(=O)NCc1ccco1)S(C)(=O)=O | 3.4% (inactive) |
| CC1Cc2nc(SCC(=O)NCc3ccco3)n(-c3ccccc3)c(=O)c2S1 (configuration not stated) | 3.1% (inactive) |
| CC1(C)Cc2c(sc3nc(SCC(=O)NCc4ccco4)n(-c4ccccc4)c(=O)c23)CS1 | -9.9% (inactive) |
| CCOC(=O)c1[nH]c(C)c(C(=O)Nc2ccc(Cl)cc2)c1C | 10.1% (inactive) |
| COc1cccc(Oc2cn[nH]c2-c2ccc(O)cc2O)c1 | 43.9% (inactive) |
| COc1ccc(-c2nc(N)ncc2Oc2ccccc2Br)c(O)c1 | 3.7% (inactive) |

| Structure (SMILES) | cytotoxicity |
| --- | --- |
| CC(C)CC(=O)Nc1ccccc1N1CCCC1 | -13.9% (inactive) |
| c1ccc(Nc2nc(N3CCOCC3)nc(N3CCOCC3)n2)cc1 | 5% (inactive) |
| CC1(C)Nc2ccc(O)cc2-c2c1ssc2=S | 87.7% (active) |
| Cc1ccc(NC(=O)CCn2c(=O)oc3ccccc32)c(C)c1 | -9.2% (inactive) |
| Cc1c(S(=O)(=O)N2CCN(c3cccc(C(F)(F)F)c3)CC2)c(=O)n(C)c(=O)n1C | 5.8% (inactive) |
| COc1ccc(-c2[nH]ncc2-c2ccc(Cl)cc2)c(O)c1 | 47% (inactive) |
| COC(=O)C(C(=O)OC)=C(/C=C/N(C)C)N(C)C | 0.2% (inactive) |
| COc1cc2cc(C)c(SCC(=O)N3CCOCC3)nc2cc1OC | -9.8% (inactive) |
| COC(=O)c1c(NC(=O)c2ccc(Br)s2)sc2c1CCC2 | 64.4% (active) |
| C/C(CC1(O)/C(=N/O)CCc2nonc21)=N\O (configuration not stated) | -0.9% (inactive) |
| OC1CCN(Cc2cccc(Oc3ccccc3)c2)CC1 | 20.9% (inactive) |
| Cc1ccc(-c2noc(CCC(=O)N3CCCC3)n2)cc1 | -6.9% (inactive) |
| CCOc1ccc(Cc2nn[nH]n2)cc1 | -19.6% (inactive) |
| O=C(Cc1ccc2c(c1)OCCO2)c1c(O)cc(O)cc1O | 62.7% (active) |
| O=C(Nc1sc2c(c1C(=O)O)CCCC2)c1cccs1 | 13.8% (inactive) |
| Cc1ccc2nc(-c3ccc(NC(=O)c4ccco4)cc3)[nH]c2c1 | 14.5% (inactive) |
| O=C(Nc1cccc(C(F)(F)F)c1)c1cccnc1N1CCN(CCO)CC1 | -13.4% (inactive) |
| O=S(=O)(Nc1cccc(-c2cn3ccsc3n2)c1)c1ccc(F)cc1 | 42.2% (inactive) |
| COc1ccc(C2C(C#N)=C(C)NC3=C2C(=O)c2ccccc23)cc1 (configuration not stated) | 53.8% (active) |
| CN(C)S(=O)(=O)c1ccc(-c2ccccc2)cc1 | -6.1% (inactive) |
| Cc1nnc(NC(=O)CSc2nnc(CNC(=O)c3ccccc3)n2-c2ccccc2)s1 | -0.6% (inactive) |
| C=CCn1c(N)c(C(=O)OCCC)c2nc3ccccc3nc21 | 7.1% (inactive) |
| COc1ccc(-c2noc(C3CCCN(C(=O)c4cccs4)C3)n2)cc1 (configuration not stated) | -10.3% (inactive) |
| CCOC(=O)C(C)Oc1cccc2c(=O)n(CC(=O)N3CCN(C(=O)OCC)CC3)ccc12 (configuration not stated) | -16.7% (inactive) |
| COc1ccc2c(c1)c(=O)cc(C)n2CC(=O)NCc1ccco1 | 6.1% (inactive) |
| CCOc1cc(C(=O)N2CCOCC2)ccc1OCc1ccccc1 | -7.3% (inactive) |

| Structure (SMILES) | cytotoxicity |
| --- | --- |
| CCCCCCSC1=C(C#N)C(c2ccc(C)o2)CC(=O)N1 (configuration not stated) | -6.9% (inactive) |
| c1cncc(Nc2nc(-c3cccnc3)cs2)c1 | 15% (inactive) |
| CC(O)CCc1nc2ccc(C(=O)O)cc2[nH]1 (configuration not stated) | -5.2% (inactive) |
| O=C(CN(C1CCCCC1)S(=O)(=O)c1ccc(F)cc1)NC1CC1 | -2.7% (inactive) |
| Cc1ccc2nc(Nc3nc(C)cc(C(F)(F)F)n3)nc(C)c2c1 | -18.7% (inactive) |
| O=C(NCc1ccccn1)C1CCCN(S(=O)(=O)c2ccc(Br)cc2)C1 (configuration not stated) | -8.1% (inactive) |
| COc1ccc(N2CC(O)=C(c3nc4ccccc4s3)C2=N)cc1 | 9.4% (inactive) |
| CCOC(=O)C1=C(N)n2c(s/c(=C/c3ccco3)c2=O)=C(C(=O)OC)C1c1ccco1 (configuration not stated) | 73.7% (active) |
| CCSC1=N/C(=C\c2ccc3c(c2)OCO3)C(=O)S1 | 40.9% (inactive) |
| CCOC(=O)/C=C1\NC(C)(C)Cc2cc(OC)c(O)cc21 | 5.5% (inactive) |
| CCOC(=O)c1c(C)oc2ccc(NS(=O)(=O)c3ccc4c5c(cccc35)C(=O)N4)cc12 | 69.9% (active) |
| COc1ccc(CCNC(=O)CN2CCN(c3cccc(Cl)c3)CC2)cc1OC | 8.7% (inactive) |
| OC[C@H]1O[C@@H](n2cnc3c(NC4CCCC4)ncnc32)[C@H](O)[C@@H]1O | 3.7% (inactive) |
| COc1cccc(OC)c1-c1nn2c(-c3cc(-c4ccccc4)n[nH]3)nnc2s1 | 58.4% (active) |
| CCOC(=O)c1c(C)oc2c1c1c(c3ccccc32)OCN(Cc2cccnc2)C1 | 29.9% (inactive) |
| COc1cc(NC(=O)CCCC(=O)OCC(F)(F)C(F)F)nc(OC)n1 | -2.6% (inactive) |
| COc1cc(NC(=O)c2ccccc2)c(OC)cc1NC(C)=O | -2.1% (inactive) |
| Cc1ccc(S(=O)(=O)CCC(=O)OCC(=O)Nc2cc(C)on2)cc1 | -22.1% (inactive) |
| O=C(Nc1ncc(Br)s1)C1CCCN1S(=O)(=O)c1cccc2cccnc12 (configuration not stated) | -12.6% (inactive) |
| CCCC(N)CCCCCC(=O)O (configuration not stated) | 4.3% (inactive) |
| CC(=O)Nc1ccc(S(=O)(=O)N2CCN(c3cc(C)nc4ccccc34)CC2)cc1 | -3.8% (inactive) |
| CC(Oc1ccc(Cl)cc1)C(=O)Nc1nccs1 (configuration not stated) | -6% (inactive) |
| CC1=CC(C)(C)Nc2ccc(C)cc21 | -5% (inactive) |
| O=C(c1ccc(CN2CCc3ccccc3C2)cc1)N1CCCCC1 | -21.9% (inactive) |
